The list is not random: actives were taken first. Their share in the collection is about 9.4%.
ALDH1A1 block = qHTS Assay for Inhibitors of Aldehyde Dehydrogenase 1 (ALDH1A1); Aldehyde dehydrogenase 1A1 (Homo sapiens), P00352; Purified ALDH1A1, NADH fluorescence, propionaldehyde substrate; Potency, µM (top dose mostly 75.3 µM), for inactives: at the highest dose activity, negative = inhibition, actives largely listed as inhibitors; 220,000 tested, 7.3% active; active = well fitted inhibition curve with a large enough effect, not every such curve was filed as active; inconclusive = small, poorly fitted or top-dose-only effect, or another doubt; inactive = no such curve, though single readings can be large or run the other way;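 note: potency is the fitted concentration of half-maximal effect; plate controls were no enzyme wells and a reference inhibitor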
Target sequence (P00352 whole entry, looked up): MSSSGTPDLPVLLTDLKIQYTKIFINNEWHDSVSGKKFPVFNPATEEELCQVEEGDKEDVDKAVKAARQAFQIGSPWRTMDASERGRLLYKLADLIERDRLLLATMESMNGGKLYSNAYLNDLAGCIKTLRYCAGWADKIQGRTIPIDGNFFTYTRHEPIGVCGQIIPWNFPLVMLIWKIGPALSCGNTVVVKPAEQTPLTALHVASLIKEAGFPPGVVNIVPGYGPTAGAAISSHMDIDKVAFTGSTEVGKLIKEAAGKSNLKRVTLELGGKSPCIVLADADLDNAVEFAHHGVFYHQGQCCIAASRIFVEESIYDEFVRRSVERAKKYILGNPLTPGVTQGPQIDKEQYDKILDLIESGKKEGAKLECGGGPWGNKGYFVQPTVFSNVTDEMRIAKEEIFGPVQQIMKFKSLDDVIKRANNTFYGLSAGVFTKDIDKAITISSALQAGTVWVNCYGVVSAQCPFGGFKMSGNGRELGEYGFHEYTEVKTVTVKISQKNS
HPGD inh = qHTS Assay for Inhibitors of HPGD (15-Hydroxyprostaglandin Dehydrogenase) | 15-hydroxyprostaglandin dehydrogenase [NAD(+)] (Homo sapiens), P15428 | purified HPGD, NADH fluorescence kinetic, PGE2 substrate | Potency, µM, for inactives: at the highest dose activity change, negative = inhibition, usual class: inhibitors | 150,000 tested, 4.3% active | AID 894, 2007; active = well fitted inhibition curve with a large enough effect, not every such curve was filed as active; inconclusive = small, poorly fitted or top-dose-only effect, or another doubt; inactive = no such curve, though single readings can be large or run the other way; note: potency is the fitted concentration of half-maximal effect; % is set by controls: 0 for no effect and ±100 for the full control effect
Target sequence (P15428 whole entry, looked up): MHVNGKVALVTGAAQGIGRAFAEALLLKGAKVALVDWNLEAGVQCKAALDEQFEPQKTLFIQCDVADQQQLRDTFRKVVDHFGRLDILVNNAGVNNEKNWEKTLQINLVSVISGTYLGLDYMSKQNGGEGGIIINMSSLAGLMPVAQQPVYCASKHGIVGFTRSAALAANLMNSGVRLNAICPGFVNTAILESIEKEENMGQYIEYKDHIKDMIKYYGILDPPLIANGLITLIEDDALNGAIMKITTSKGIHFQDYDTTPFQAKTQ
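NADH formation kinetics: reaction with 30 uM PGE2 and 1 mM NAD+ (final), 20 nM enzyme, Tris-HCl pH 8 with Tween 20, after 15 min compound preincubation at room temperature. Fluorescence change, last versus first of five reads.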
IMPase Li inh = qHTS Assay for Identifying the Cell-Membrane Permeable IMPase Inhibitors: Potentiation with Lithium; Potency, µM (titrated, usually from 59.4 µM), for the others: top-dose activity, negative = IMPase inhibition, most hits filed as inhibitors; 210,000 tested, 0.35% active; CHO-M1 cells, IP1 TR-FRET (IP-One), carbachol + lithium; AID 1457, 2008;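 note: IP1 builds up when IMPase is blocked and the TR-FRET signal falls; potency is the fitted concentration of half-maximal effect; plate controls were basal vehicle for no effect and high inhibitor control for full effect; nearly all actives have a fitted effect of over 50% in size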
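Concentration–response in CHO-M1 cells, lithium-potentiated; 30 min at 37C. IP1 detected by competitive TR-FRET after 10 min lysis at RT. Hill-fitted AC50.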
HttQ103 aggreg = qHTS Multiplex Assay to Identify Dual Action Probes in a Cell Model of Huntington: Aggregate Formation (GFP) | Potency, µM (top dose mostly 46.1 µM), for inactives: at the top dose activity change, negative = inhibition, hits mostly inhibitors | 220,000 tested, 1.1% active | PC12 HttQ103-GFP aggregates, Acumen cytometry, 40 h; note: potency is the fitted concentration of half-maximal effect; % is set by controls: 0 for no effect and ±100 for the full control effect; nearly all actives have a fitted effect of over 60% in size
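Aggregate formation scored by laser-scanning cytometer (488 excitation, 500–530 emission) in lysed PC12 cells expressing Q103-GFP after 100 nM tebufenozide induction; library tested in dose series, with ATPLite reagent added in the multiplex.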
IMPase inh = qHTS Assay for Identifying the Cell-Membrane Permeable IMPase Inhibitors. CHO-M1 cells, IP1 accumulation, HTRF TR-FRET ratio. 120,000 tested, under 10 active. Inositol monophosphatase 1 (Rattus norvegicus), P97697. inhibition (IP1 accumulation), % at 46.1 µM; active = well fitted curve in the direction sought with a large enough effect in the signal ratio, not every such curve was filed as active; inconclusive = small, poorly fitted or top-dose-only effect, or a change in a side signal; inactive = no such curve, though single readings can be large or run the other way; the % refers to the signal ratio;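 note: cells stimulated with carbachol in lithium chloride buffer; plate controls were DMSO basal wells for no effect and reference inhibitor wells for full effect; higher means more IMPase inhibition seen as more IP1 and lower FRET ratio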
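The IP-One HTRF competitive assay in carbachol-stimulated CHO-M1 cells quantifies cellular IP1. Compounds spanned up to 46 uM final, and activity is expressed as AC50 from concentration-response fits of the ratio and donor data.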
HTT ATP protect = qHTS Multiplex Assay to Identify Dual Action Probes in a Cell Model of Huntington: Cytoprotection (ATP); PC12 HTT-Q103 induced, cytoprotection, ATP luminescence, 40 h; Potency, µM (titrated, usually from 56.4 µM), for inactives: cytoprotection (ATP increase), usual class: activators; 230,000 tested, 0.14% active; note: potency is the fitted concentration of half-maximal effect; % of control where 0% means no effect; nearly all actives have a fitted effect of over 45% in size
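Compounds added alongside 100 nM tebufenozide, which induces toxic Q103 huntingtin exon 1-GFP in stable PC12 cells; surviving cells quantified by luminescent ATP measurement. Medium: phenol red-free DMEM, 5% equine and 5% calf serum.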
* = called active by the depositor; ? = inconclusive; / = no result given; [ ] = another dose, or the depositor's remark. Unless noted, calls come from the whole dose curve; as a rule, active = well fitted curve in the direction sought with a large enough effect; inconclusive = small, poorly fitted or top-dose-only effect, or another doubt; inactive = no such curve, though single readings can be large; an effect the other way counts as inactive or inconclusive.

SMILES	ALDH1A1 block	HPGD inh	IMPase Li inh	HttQ103 aggreg	IMPase inh	HTT ATP protect
Cc1ccc(/C=N/n2c(C3CCCCC3)n[nH]c2=S)o1	?	28.2µM*	6.1%	3.4%	/	7.8%[0.074 µM]
Cc1ccc(/C=N/N2CCCCC2)o1	1.8%	/	-3.9%	5.1%	/	?
N#Cc1c(NC(=S)NC(=O)c2ccccc2)sc2c1CCC2	14.1µM*	-24.7%	-2.6%	11.3%	/	-19.3%[10 µM]
Cc1cc(Cl)nc(NC(=O)CSc2ccc(Cl)cc2)n1	-4.6%[13.5 µM]	0.4%	-9.8%	/	/	5.1%[10 µM]
O=C(Cn1nc(C(F)F)cc1C(F)F)NNC(=S)Nc1ccc([N+](=O)[O-])cc1	17.8µM*	/	3.8%	-6.0%[9.22 µM]	/	-3.6%[10 µM]
N#CC(C#N)=C1C=CC=CN1/C(=C\c1ccccc1)C(=O)c1cccs1	?	?	16.2%	17.8%	/	-14.2%[10 µM]
CCOC(=O)Cc1cc(C(=O)Nc2ccc(Br)cc2)sc1-c1ccc(C)cc1	/	/	/	/	-2.3	/
FC(F)(F)c1nc(-c2cccnc2)ncc1-c1nnnn1-c1ccccc1	5.0%	-10.6%	13.5%[38.3 µM]	?	6.8	-5.2%
COc1ccc(CNC(=O)C/C(C)=N/NC(=O)C(c2ccccc2)c2ccccc2)cc1	22.4µM*	-1.2%	-2.0%[38.3 µM]	-7.1%	-1.5	-17.9%
CCC1(C)Cc2c(sc(NC(=S)NC(=O)c3ccccc3)c2C#N)CO1 (stereo not drawn)	?	7.94µM*	-0.3%	-7.1%	-6.4	8.8%[10 µM]
O=C(c1cc(-c2ccco2)on1)N1CCN(c2ccccc2)CC1	14.1µM*	-18.2%	25.8%[38.3 µM]	16.2%	6.4	-4.0%
C=CCOc1c(Cl)cc(CNc2ccc(C)c(Cl)c2)cc1OC	-6.1%	-13.4%	41.5%[38.3 µM]	-17.1%	6.7	-73.3%[10 µM]
NC(=S)Nc1cccc2cc3ccccc3cc12	?	-17.2%	29.6%[38.3 µM]	11.3%	14.2	-40.2%
CC(=O)OC1CC[C@]2(C)C(=CCC3C4CCC(C(C)CCCC(C)C)[C@]4(C)CCC32)C1 (stereo partly drawn)	1.0%	-0.9%	8.3%	/	/	/
COCc1c(C(=O)NC2CCCCCC2)oc2ccccc12	11.2µM*	/	6.8%	?	/	-57.1%
CC[C@H](C)[C@@H](NC(=O)O[C@@H]1C(=O)c2ccc(OC)cc2O[C@H]1c1ccc2c(c1)OCO2)C(=O)OC	?	0.4%	12.1%	/	/	-34.8%
NC(=S)SCCC(=O)O	12.8%[13.5 µM]	-2.4%	1.2%	/	/	3.9%[10 µM]
CCOc1cc(C2NC(=O)NC(O)(C(F)(F)F)C2C(=O)c2ccc(OC)cc2)ccc1O (stereo not drawn)	5.62µM*	-11.8%	4.2%[38.3 µM]	11.8%	2.6	23.5%[10 µM]
Cc1cc(NC(=O)C2CCCC2)nc2c1c(=O)oc1ccccc12	14.1µM*	-20.0%	51.5%[38.3 µM]	-15.3%	-1.7	-28.6%
C#CCOc1c(Br)cc(C2C(C(=O)OC)=C(C)NC3=C2C(=O)c2ccccc23)cc1OCC (stereo not drawn)	/	/	/	/	-3.5	/
CC(=O)OCC1OC(n2cnc3c(=O)[nH]cnc32)C(OC(C)=O)C1OC(C)=O (stereo not drawn)	3.2%	-11.4%	2.5%	/	/	/
COCC(C)NC(=O)c1cnn2c(C(F)F)cc(-c3ccccc3)nc12 (stereo not drawn)	/	/	/	/	10.9	/
Cc1ccccc1CSCC(=O)NCc1ccco1	15.8µM*	11.2µM*	-0.2%	-1.3%	/	/
CCOC(=O)c1c(C)oc2c1c(C=NCCC(=O)O)c(O)c1ccccc12	?	/	3.1%	18.0%	/	-0.8%[10 µM]
COc1ccc(Nc2ncnc3c2cnn3Cc2ccccc2)cc1OC	8.91µM*	/	/	?	19.0	-21.1%[0.074 µM]
SMILES	ALDH1A1 block	HPGD inh	IMPase Li inh	HttQ103 aggreg	IMPase inh	HTT ATP protect
CCOC(=O)CN1CC23C=CC(O2)C(C(=O)NCc2ccc(C)cc2)C3C1=O (stereo not drawn)	-2.6%	15.8µM*	4.6%[38.3 µM]	2.6%	3.9	-0.8%
O=C(Oc1ccc(C(=S)N2CCCCC2)cc1)c1ccccc1	11.2µM*	/	8.1%	-13.8%[9.22 µM]	/	-20.1%[10 µM]
Cc1ccc(OCCn2cc(Br)c(=O)[nH]c2=O)cc1	20µM*	-0.6%	-25.9%[38.3 µM]	15.8%	9.1	-0.8%
CCN=C(N)CSS(=O)(=O)O	-6.6%[13.5 µM]	-0.8%	-2.5%	/	/	3.2%[10 µM]
COc1ccc(CNC(=O)[C@H](C)[C@H]2C[C@]2(C)[C@H](NC(=O)OCc2ccccc2)c2ccccc2)cc1OC	3.55µM*	-10.3%	8.4%	/	/	-13.5%
CC1(C)Cc2nc3oc4c(NCc5ccccc5)ncnc4c3cc2CO1	?	?	-1.2%[38.3 µM]	17.4%	-15.2	-25.7%[0.074 µM]
CC(O)CCCCn1c(=O)c2c(ncn2C)n(C)c1=O (stereo not drawn)	-3.5%	/	26.5%	0.0%	/	-0.1%
CC1=Nc2cc(C(=O)NC3CCCC3)ccc2Sc2ccc(C)cc21	/	/	/	/	-3.0	/
COc1cccc(Cn2c(=O)c(-c3ccc(F)c(F)c3)nc3cncnc32)c1	9.4%	-20.8%	-0.5%	/	/	-75.2%
Cc1cccc(NC(=O)c2ccc(N3CCCCC3)c([N+](=O)[O-])c2)n1	12.6µM*	?	10.7%[38.3 µM]	-22.4%	-11.6	-42.6%
C=CCn1c(COc2ccccc2)nnc1SCC(=O)N/N=C/c1ccc(C)cc1	?	-3.3%	7.2%[38.3 µM]	9.0%	-5.5	-3.5%
O=C(c1ccc(Cl)c(Cl)c1)c1cc(-c2ccccn2)c(N2CCOCC2)s1	?	-19.4%	10µM*	-4.1%	-18.7	-83.5%
COC(=O)c1ccc(C23CC2(C(NP(=O)(c2ccccc2)c2ccccc2)c2ccccc2)C3)cc1 (stereo not drawn)	31.6µM*	-19.4%	9.3%	/	/	-48.2%
CCCCCc1cc(O)c2c(C)cc(=O)oc2c1	1.78µM*	-20.3%	?	25.1µM*	-6.5	-9.1%[10 µM]
Cc1cn([C@H]2C[C@H](N=[N+]=[N-])[C@H](CO)O2)c(=O)[nH]c1=O	4.1%[13.5 µM]	-15.9%	-1.4%	7.2%	1.4	?
O=C(Cc1ccccc1)Nc1scc(-c2ccccc2)c1C(=O)N1CCOCC1	-3.0%	-0.6%	19.0%[38.3 µM]	15.2%	-2.3	13.0%
CC(=O)NC1=C(NC2CCS(=O)(=O)C2)C(=O)c2ccccc2C1=O (stereo not drawn)	4.0%	11.2µM*	-7.8%	-9.6%	?	-33.6%[10 µM]
CC(Oc1ccc(Cl)cc1Cl)C(=O)N/N=C1\CCCc2ccccc21 (stereo not drawn)	-6.9%	-24.8%	3.9%[38.3 µM]	-1.9%	-4.7	18.7%
COC(=O)C/C=C\[C@@H](C)[C@@H](/C=N\O[C@@H]1O[C@H](COC(C)=O)[C@H](OC(C)=O)[C@H](OC(C)=O)[C@H]1OC(C)=O)OC	-1.4%[13.5 µM]	/	/	/	/	?
COc1cc2cc3c4cc(OC)c(OC)cc4cc[n+]3c(C)c2cc1OC	?	123.9%	34.2%	/	7.6[20.6 µM]	-101.0%
Cc1ccc(CNC(=O)CCCNS(=O)(=O)c2cccc3nonc23)cc1	7.08µM*	-12.4%	38.1%[38.3 µM]	7.7%	17.0	24.5%
